According to PubChem BioAssay (NCI):
Compounds without any hit were thinned out: in the full panel of roughly 83,000, 20% have a hit.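 Activity criterion: percent growth below 10, measured after cells in 96-well plates were exposed to a single compound concentration for 48 hours.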 Activity calls are given as the source filed them.

test system: MDA-MB-468 breast; experiment: NCI-60 one-dose screen, 48 h (100 = growth as untreated, 0 = no growth, -100 = all killed); conditions: 10 µM unless noted

SMILES	growth
Cc1cccc(Cl)c1NC(=O)c1ccc2nc(NC(=O)NCCN(C)C)sc2c1	30.6% (inactive)
CCn1cc2c(cc1=O)-c1nc3ccccc3c3ccnc(c13)C2=O	72.3% (inactive)
N#C/C(=C\c1ccc(-c2ccccc2)o1)c1nc(-c2ccco2)cs1	-32.4% (active)
CCCCCCCCO	98.9% (inactive)
CCNC(=O)N1CCc2c(Cl)c3c(c(OC)c2[C@@H]1[C@H]1OCc2c1ccc(OC)c2OC)OCCO3	-8.07% (active)
